Experimental data published in PubChem BioAssay AID504810 (National Center for Advancing Translational Sciences (NCATS), 2011).
Out of some 330,000 compounds screened, about 670 (0.2%) were called active.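 The calls were made as follows: active = activity change below a set negative limit, meaning inhibition stronger than a set level (cut at about -70% in these data); inconclusive = activity change between two set negative limits; inactive = the rest.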 Many of the other results were omitted from the sample, so actives are more common in it than they were.

target: Thyrotropin receptor (Homo sapiens) (UniProt P16473); test: Antagonists of the Thyroid Stimulating Hormone Receptor: HTS campaign; conditions: TSHR-expressing cells, TSH-stimulated cAMP HTRF, 2 h; at 11.5 µM; active compounds read low
Source text: The thyroid-stimulating hormone receptor (TSHR) is a member of the 7 trans-membrane-spanning receptor (7TMR) family of cell surface receptors. TSHR-mediated hyperthyroidism is important in thyroid pathology. The development of small molecule antagonists of TSHR may lead to therapeutic approaches for TSHR-mediated hyperthyroidism caused by constitutively activating mutations or stimulating auto-antibodies associated with Graves' disease. Graves' disease is the leading cause of hyperthyroidism and is caused by autoantibodies that stimulate TSHR (TsAbs) causing thyroid growth and unregulated overproduction of thyroid hormones and existing treatments have liabilities (agranulocytosis). In addition, TSHRs are known to be expressed in multiple extrathyroidal tissues including bone, brain, kidney, testis, fat and cells of the immune system but the role of the TSHR in these tissues is not clear. Therefore, TSHR antagonists/inverse agonists could be used as probes of extrathyroidal TSHR function. Finally, TSHR inverse agonists, which are a subclass of antagonists that inhibit agonist-independent (or basal or constitutive) TSHR signaling, could be used to inhibit TSH-independent signaling in patients with recurrent or metastatic thyroid cancer who are receiving thyroid hormone to suppress TSH. In collaboration between scientist from the NCGC and the NIDDK, a miniaturized HTRF high-throughput screen was developed. It's a cell based assay, where an anti cAMP antibody contains a fluorescent cryptate tag (excitation 337 nm; emission 620 nm) and the acceptor is cAMP-d2 (excitation 620 nm; emission 665 nm). When antibody and cAMP-d2 interact and are excited by a 337 nm light, a FRET occurs resulting in emission at 665 nm. The assay is competition between cAMP-d2 and cAMP (from the cell lysate). The homogeneous protocol allows for one step dispense after stimulation that is automation friendly. NIH Chemical Genomics Center [NCGC] NIH Molecular Libraries Probe Centers Network [MLPCN] MLPCN Grant: MH090855-01 Assay Submitter (PI): Marvin Gerhengorn
1. 3ul of 200 TSHR freshly harvested cells/well are dispensed into a 1536 TC-treated white solid bottom plate. 2. Through pintool addition, 23nl of compounds and control in 100% DMSO are added to the plate. 3. Then 1ul of EC80 TSH (4nM final) is added to the plate. 4. Assay is incubated at 37 deg C for 2 hours. 5. 2ul of cAMP antibody diluted 1:20 in lysis buffer is added. 6. Immediately following, 2ul of d2 diluted 1:20 in HBSS is added seperately. 7. The assay is incubated for 30 minutes at ambient room temperature. 8. The result is obtained by using a ViewLux read-out with HTRF settings.
% is scaled to controls: 0 for no effect and ±100 for the full control effect.

Chain of Thyrotropin receptor (Homo sapiens) (P16473 whole entry, looked up): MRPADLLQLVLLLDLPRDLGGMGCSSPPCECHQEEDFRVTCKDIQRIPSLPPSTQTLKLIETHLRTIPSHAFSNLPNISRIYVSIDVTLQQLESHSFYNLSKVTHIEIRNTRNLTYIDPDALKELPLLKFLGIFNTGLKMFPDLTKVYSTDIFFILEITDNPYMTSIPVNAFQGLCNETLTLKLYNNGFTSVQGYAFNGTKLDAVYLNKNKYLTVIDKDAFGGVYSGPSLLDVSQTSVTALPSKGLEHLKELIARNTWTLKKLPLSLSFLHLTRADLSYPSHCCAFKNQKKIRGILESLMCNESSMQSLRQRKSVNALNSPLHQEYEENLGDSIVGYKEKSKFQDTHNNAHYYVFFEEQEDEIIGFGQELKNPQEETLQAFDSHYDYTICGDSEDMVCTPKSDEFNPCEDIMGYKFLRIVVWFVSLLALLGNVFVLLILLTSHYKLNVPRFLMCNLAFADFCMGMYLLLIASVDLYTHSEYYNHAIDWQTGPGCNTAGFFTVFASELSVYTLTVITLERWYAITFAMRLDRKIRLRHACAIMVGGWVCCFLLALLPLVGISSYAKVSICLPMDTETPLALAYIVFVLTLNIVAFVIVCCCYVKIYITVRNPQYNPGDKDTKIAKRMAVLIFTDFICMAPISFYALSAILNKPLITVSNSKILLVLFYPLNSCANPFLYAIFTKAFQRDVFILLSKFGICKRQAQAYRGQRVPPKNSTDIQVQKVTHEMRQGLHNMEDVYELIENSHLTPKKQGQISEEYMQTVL

Row | SMILES | activity change, negative = inhibition
1 | C[C@]12CCC3C(CC[C@H]4C[C@@H](O)CC[C@]34C)C1C[C@@H](O)[C@H]2O (stereo not given in full) | 2.4% (inactive)
2 | COC(=O)C1=C(c2ccc(F)cc2OCc2ccccc2)C[C@@H]2CC[C@H]1N2C(=O)NCc1ccc(Cl)cc1 | -10% (inactive)
3 | c1ccc2c(c1)[I+]c1ccccc1-2 | -36.8% (inactive)
4 | C[C@]12CC[C@H](O)C[C@H]1CC[C@@H]1C2CC[C@]2(C)[C@@H](C3=CC(=O)OC3)[C@@H](O)C[C@]12O (stereo not given in full) | -81.8% (active)
5 | CC(=O)NBr | -6.86% (inactive)
6 | CC(=O)c1c(O)c(C)c(O)c(Cc2c(O)c3c(c(C(=O)/C=C/c4ccccc4)c2O)OC(C)(C)C=C3)c1O | -26.9% (inactive)
7 | C[C@]12CCC3C(CC[C@H]4C[C@@H](O)CC[C@]34C)C1CC[C@@H]2O (stereo not given in full) | 3.15% (inactive)
8 | COC(=O)C1=C(c2ccc(-c3ccccc3)c(F)c2)C[C@@H]2CC[C@H]1N2C(=O)NCc1ccc(F)cc1 | -85% (active)
9 | CCOC(=O)c1ncn2c1[C@@H]1CCCN1C(=O)c1cc(OC)ccc1-2 | -12.5% (inactive)
10 | COC(=O)C1=C(c2cccc(OCc3ccccc3)c2)C[C@@H]2CC[C@H]1N2C(=O)NCc1ccc(Br)cc1 | -5.89% (inactive)
